Results published in PubChem BioAssay (Tox21).
Records with an inconclusive call do not appear. Calls of active or inactive are those of the source. Unless noted, calls come from the whole dose curve; as a rule, active = well fitted curve in the direction sought with a large enough effect in the repeat runs; inconclusive = weak or mixed curves; inactive = no such curve, though single readings can be large; an effect the other way counts as inactive or inconclusive.

Key:
[1] = qHTS assay to identify small molecule agonists of the hypoxia (HIF-1) signaling pathway - cell viability counter screen (AID 1224844; calls by dose curve; note: nearly all actives have a fitted effect of over 50% in size)
Outline: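 HRE-bla ME-180 cells, 2,000/well in 0.5% dialyzed FBS medium, treated 17 h at 37C with compounds. Viability read in the same wells as the bla reporter, by CellTiter-Glo luminescence after 30 min at room temperature.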

[2] = qHTS assay to identify small molecule agonists of H2AX (AID 1224845; active = well fitted activation curve with a large enough effect in the signal ratio in the repeat runs, not every such curve was filed as active; the % refers to the signal ratio)
Outline: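 Phospho-H2AX Ser139 measured by HTRF (ex 320 nm; em 665 and 620 nm) after 24 hr antibody incubation. Compounds, 15 concentrations, 0.76% DMSO, were applied to CHO-K1 cells for 3hr at 37C before lysis.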

[3] = qHTS assay to identify small molecule agonists of the hypoxia (HIF-1) signaling pathway (AID 1224846; active = well fitted activation curve with a large enough effect in the signal ratio in the repeat runs, not every such curve was filed as active; the % refers to the signal ratio)
Outline: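 HRE-bla ME-180 beta-lactamase reporter cells in medium with 0.5% dialyzed FBS, pre-incubated 5 h then exposed to compounds 17 h at 37C, 5% CO2; reporter induction read with CCF4-AM FRET substrate.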

[4] = qHTS assay to identify small molecule agonists of H2AX - cell viability counter screen (AID 1224847; calls by dose curve;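 note: wild-type CHO-K1 cells; top concentration of the series differs between compounds; nearly all actives have a fitted effect of over 30% in size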)
Outline: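 Counter-screen for viability: CellTiter-Glo ATP luminescence read after 3 h compound treatment (15-point titration, 0.76% DMSO final) of CHO-K1 cells at 37C, with 30 min room-temperature reagent incubation.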

[5] = qHTS RealTime-Glo MT Cell Viability Assay in HepG2 cells - 24 hour (AID 1224867); note: nearly all actives have a fitted effect of over 50% in size
Outline: (§1)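 Luminescence read-out: viable HepG2 cells reduce a prosubstrate to a NanoLuc substrate, giving a signal proportional to live cell number. Reads taken at 0, 8, 16, 24, 32 and 40 h of compound exposure at 37 C.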

[6] = qHTS RealTime-Glo MT Cell Viability Assay in HEK293 cells - 32 hour (AID 1224868); note: top concentration of the series differs between compounds; nearly all actives have a fitted effect of over 50% in size
Outline: (§2)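 Nonlytic real-time viability readout: viable cells convert prosubstrate to NanoLuc substrate, giving luminescence proportional to live cell number. HEK293, 600 cells/well, compound added after 5 h, continuous culture at 37 C.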

[7] = A CellTox Green Cytotoxicity Assay to monitor cytotoxicity in HEK293 cells - 0 hour (AID 1224869); note: nearly all actives have a fitted effect of over 50% in size
Outline: (§3)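 HEK293 cells, 600/well, were preincubated 5 hours and then exposed to compounds at 37 C for up to 40 hours. A cell-impermeant cyanine dye staining dead-cell DNA was read by fluorescence at 0, 8, 16, 24, 32 and 40 h time points.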

[8] = qHTS RealTime-Glo MT Cell Viability Assay in HepG2 cells - 40 hour (AID 1224870); note: nearly all actives have a fitted effect of over 50% in size
Outline: (§4)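 Real-time viability: cells seeded at 600 per well together with NanoLuc and cell-permeant prosubstrate, compounds added after 5 h incubation. Luminescence tracked at 0, 8, 16, 24, 32 and 40 h of exposure.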

[9] = qHTS RealTime-Glo MT Cell Viability Assay in HEK293 cells - 16 hour (AID 1224872)
Outline: as §2

[10] = qHTS RealTime-Glo MT Cell Viability Assay in HepG2 cells - 8 hour (AID 1224873); note: nearly all actives have a fitted effect of over 55% in size
Outline: as §4

[11] = qHTS RealTime-Glo MT Cell Viability Assay in HEK293 cells - 40 hour (AID 1224874); details: RealTime-Glo luminescence; max response: active compounds read low; note: nearly all actives have a fitted effect of over 50% in size
Outline: (§5)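 600 cells/well were plated with the nonlytic NanoLuc/prosubstrate reagent, pre-incubated 5 h, then given 23 nL of compound in DMSO. Incubation at 37 C for 40 h, with luminescence from viable-cell-reduced substrate read repeatedly from 0 h.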

[12] = A CellTox Green Cytotoxicity Assay to monitor cytotoxicity in HepG2 cells - 16 hour (AID 1224876); note: nearly all actives have a fitted effect of over 45% in size
Outline: (§6)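 HepG2 cells, 600/well, preincubated 5 h with CellTox Green dye, then exposed to Tox21 compounds in DMSO at 37 C for up to 40 h. Dead-cell DNA fluorescence read at the indicated time point.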

[13] = qHTS RealTime-Glo MT Cell Viability Assay in HepG2 cells - 32 hour (AID 1224877); note: nearly all actives have a fitted effect of over 55% in size
Outline: as §1

[14] = qHTS RealTime-Glo MT Cell Viability Assay in HEK293 cells - 0 hour (AID 1224880); note: top concentration of the series differs between compounds; nearly all actives have a fitted effect of over 45% in size
Outline: as §5

[15] = qHTS assay to identify small molecule antagonists of the estrogen related receptor (ERR) signaling pathway from Tox21 library (AID 1224848); note: nearly all actives have a fitted effect of over 50% in size
Outline: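 Reading was by luminescence 30 min after ONE-Glo addition. Before that, ERR cells at 2,000 per well had rested 6 h at 37 C/5% CO2 and then received pin-tooled compounds in DMSO for 18 h at 37 C.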

[16] = qHTS assay to identify small molecule agonists of the estrogen related receptor (ERR) signaling pathway from Tox21 library (AID 1224849; calls by dose curve; note: nearly all actives have a fitted effect of over 15% in size); details: ERR reporter cell line, ONE-Glo luciferase, 18 h; at 92.4 µM (top of the series) unless noted
Outline: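 ERR reporter cells (NTP line) pre-incubated 6 hours at 37 C, then exposed to compounds for 18 hours at 37 C. ONE-Glo luciferase luminescence was read after 30 minutes at room temperature.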

[17] = A CellTox Green Cytotoxicity Assay to monitor cytotoxicity in HEK293 cells - 40 hour (AID 1224871); note: nearly all actives have a fitted effect of over 45% in size
Outline: as §3

[18] = A CellTox Green Cytotoxicity Assay to monitor cytotoxicity in HEK293 cells - 24 hour (AID 1224875); note: nearly all actives have a fitted effect of over 45% in size
Outline: as §3

[19] = A CellTox Green Cytotoxicity Assay to monitor cytotoxicity in HepG2 cells - 24 hour (AID 1224878); note: nearly all actives have a fitted effect of over 45% in size
Outline: as §6

[20] = A CellTox Green Cytotoxicity Assay to monitor cytotoxicity in HepG2 cells - 40 hour (AID 1224879); note: nearly all actives have a fitted effect of over 40% in size
Outline: as §6
% is set by controls: 0 for no effect and ±100 for the full control effect.

Nc1c(Cl)cc(Cl)cc1Cl
inactive: Potency [1] | Potency [2] | Potency [3] | Potency [4] | Potency [5] | Potency [6] | Potency [7] | Potency [8] | Potency [9] | Potency [10] | max response [11] -15.4% | Potency [12] | Potency [13] | Potency [14]

Clc1ccc2nsnc2c1NC1=NCCN1
inactive: Potency [1] | Potency [2] | Potency [3] | Potency [4] | Potency [15] | activity change, positive = activation [16] -5.33% [at 42.5 µM] | Potency [5] | Potency [6] | Potency [7] | Potency [8] | Potency [17] | Potency [9] | Potency [10] | max response [11] 0.404% | Potency [18] | Potency [12] | Potency [13] | Potency [19] | Potency [20] | Potency [14]

CCC(N)(CO)CO
inactive: Potency [1] | Potency [2] | Potency [3] | Potency [4] | Potency [15] | activity change, positive = activation [16] 6.45% | Potency [5] | Potency [6] | Potency [7] | Potency [8] | Potency [9] | Potency [10] | max response [11] 11.9% | Potency [18] | Potency [12] | Potency [13] | Potency [19] | Potency [20] | Potency [14]

CNC(=O)c1ccccc1
inactive: Potency [1] | Potency [2] | Potency [3] | Potency [4] | Potency [5] | Potency [6] | Potency [7] | Potency [8] | Potency [17] | Potency [9] | Potency [10] | max response [11] -8.54% | Potency [18] | Potency [12] | Potency [13] | Potency [19] | Potency [20] | Potency [14]

CC(NN)c1ccccc1 (configuration not stated)
inactive: activity change, negative = cytotoxicity [1] 1.2% [at 15.8 µM] | activation (H2AX phosphorylation) [2] -2.63% [at 31.6 µM] | activation [3] -1.03% [at 15.8 µM] | Potency [4] | activity change, negative = cytotoxicity [5] 1.66% [at 15.8 µM] | activity change, negative = cytotoxic [6] 1.03% [at 15.8 µM] | cytotoxicity [7] -1.54% [at 15.8 µM] | activity change, negative = cytotoxic [8] -0.13% [at 15.8 µM] | cytotoxicity increase [17] -15.6% [at 15.8 µM] | activity change, negative = cytotoxicity [9] 0.13% [at 15.8 µM] | viability change, negative = cytotoxic [10] -0.527% [at 15.8 µM] | max response [11] 2.41% | activity change [18] -7.33% [at 15.8 µM, active compounds read high] | activity change, negative = cytotoxic [13] 1.72% [at 15.8 µM] | cytotoxicity [19] -5.39% [at 15.8 µM] | cytotoxicity increase [20] 0.373% [at 15.8 µM] | activity change, negative = cytotoxicity [14] -4.11% [at 15.8 µM]

O=C(O)c1ccc(Cl)c(Cl)c1
inactive: Potency [1] | Potency [2] | Potency [3] | Potency [4] | Potency [15] | activity change, positive = activation [16] -1.94% | Potency [5] | Potency [7] | Potency [8] | Potency [17] | Potency [9] | Potency [10] | max response [11] 2.99% | Potency [18] | Potency [12] | Potency [13] | Potency [19] | Potency [20] | Potency [14]
